This is an account of results in PubChem BioAssay (NCI).

About 83,000 compounds went through this panel and 20% of them were active in at least one assay; those are over-represented in the sample as a whole.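 Compound tested at a single concentration for 48 hours in 96-well plates; a percent growth value below 10 was scored as active.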 A number with no mark means an inactive call. The source made the active and inactive calls.

Some test systems named below: DU-145 prostate; K-562 leukemia; MALME-3M melanoma; MDA-MB-231 breast; RXF 393 renal; SF-268 CNS; SF-295 CNS; SF-539 CNS; UACC-257 melanoma; M14 melanoma.
Common to all, as to assay: NCI-60 one-dose screen, 48 h (100 = growth as untreated, 0 = no growth, -100 = all killed)

For the molecule `C[C@@H]1O[C@@H](O[C@H]2[C@@H](OC(=O)[C@]34CCC(C)(C)C[C@H]3C3=CC[C@@H]5[C@@]6(C)C[C@H](O)[C@H](O[C@@H]7O[C@H](CO)[C@@H](O)[C@H](O)[C@H]7O)[C@@](C)(CO)[C@@H]6CC[C@@]5(C)[C@]3(C)C[C@H]4O)OC[C@@H](O)[C@@H]2O)[C@H](O)[C@H](O[C@@H]2OC[C@@H](O)[C@H](O[C@@H]3OC[C@](O)(CO)[C@H]3O[C@@H]3OC[C@@H](O)[C@H](O)[C@H]3O)[C@H]2O)[C@H]1O[C@@H]1OC[C@](O)(CO)[C@H]1O`, the growth in the assay on DU-145 prostate (10 µM unless noted) is 78.5%; in the assay with K-562 leukemia (10 µM unless noted), 58.2%; with MALME-3M melanoma (10 µM unless noted), 89.9%; with MDA-MB-231 breast (10 µM unless noted), 74.1%; in the assay on RXF 393 renal (10 µM unless noted), 70.7%; with SF-268 CNS (10 µM unless noted), 85.7%. The growth is 62.3% with SF-295 CNS (10 µM unless noted), 85.5% with SF-539 CNS (10 µM unless noted), 56.2% in the assay with UACC-257 melanoma (10 µM unless noted) and 75.9% with M14 melanoma (10 µM unless noted).
Turning to `N#Cc1ccccc1-c1ccc(Cn2c(-c3cscn3)nc3c(Cl)cccc32)cc1`, the growth in the assay on DU-145 prostate (10 µM unless noted) is 86.5%; in the assay with K-562 leukemia (10 µM unless noted), 49.2%; in the assay on MALME-3M melanoma (10 µM unless noted) it was 92.4%; with MDA-MB-231 breast (10 µM unless noted) it was 79.7%; in the assay with RXF 393 renal (10 µM unless noted), 99.5%; with SF-268 CNS (10 µM unless noted), 71.3%. For the same molecule, the growth in the assay on SF-295 CNS (10 µM unless noted) was 67.9%; in the assay on SF-539 CNS (10 µM unless noted), 82.9%; in the assay with UACC-257 melanoma (10 µM unless noted) it was 89.5%; with M14 melanoma (10 µM unless noted) it was 87.1%.
Regarding `COc1ccc(C(=O)/C=C/c2ccc(OCc3ccc(Cl)cc3)cc2)cc1OC`, the growth with DU-145 prostate (10 µM) was 95.2%; with DU-145 prostate (100 µM) it was 14.9%; in the assay on K-562 leukemia (10 µM), 67.9%; with K-562 leukemia (100 µM), 52.2%; with MALME-3M melanoma (10 µM) it was 110%; in the assay with MALME-3M melanoma (100 µM), -19.5% (active). The growth in the assay on MDA-MB-231 breast (10 µM) is 110%; in the assay with MDA-MB-231 breast (100 µM) it was -22.5% (active); in the assay on RXF 393 renal (10 µM), 110%; in the assay on RXF 393 renal (100 µM), -2.05% (active); with SF-268 CNS (10 µM), 100%; in the assay with SF-268 CNS (100 µM), 14%. Besides, the growth is 98.4% with SF-295 CNS (10 µM); 16.2% in the assay on SF-295 CNS (100 µM); 106% in the assay on SF-539 CNS (10 µM); 32.5% in the assay with SF-539 CNS (100 µM); 94.3% in the assay on UACC-257 melanoma (10 µM); 35.4% in the assay on UACC-257 melanoma (100 µM). Also, the growth in the assay on M14 melanoma (10 µM) was 95.9%; in the assay on M14 melanoma (100 µM), 54.4%.
Regarding `NC(N)=NC(N)=NCCCc1ccco1`, the growth is 115% with DU-145 prostate (10 µM unless noted); 96.8% in the assay with K-562 leukemia (10 µM unless noted); 96.4% in the assay on MALME-3M melanoma (10 µM unless noted); 107% in the assay on MDA-MB-231 breast (10 µM unless noted); 114% in the assay with RXF 393 renal (10 µM unless noted); 94.1% in the assay with SF-268 CNS (10 µM unless noted). Also, the growth in the assay with SF-295 CNS (10 µM unless noted) is 93.9%; in the assay on SF-539 CNS (10 µM unless noted), 103%; in the assay on UACC-257 melanoma (10 µM unless noted), 99.8%; with M14 melanoma (10 µM unless noted), 111%.
As to `CCCCCCCCCCCCCCCCCCn1cc(COc2ccc(C=O)cc2)nn1`, the growth with DU-145 prostate (10 µM unless noted) is 92.4%; with K-562 leukemia (10 µM unless noted), 85.9%; in the assay with MALME-3M melanoma (10 µM unless noted), 106%; in the assay on MDA-MB-231 breast (10 µM unless noted), 110%; in the assay with RXF 393 renal (10 µM unless noted) it was 113%; with SF-268 CNS (10 µM unless noted), 93.7%. Further, the growth was 98.7% in the assay on SF-295 CNS (10 µM unless noted), 98.5% with SF-539 CNS (10 µM unless noted), 109% in the assay with UACC-257 melanoma (10 µM unless noted) and 92.8% in the assay on M14 melanoma (10 µM unless noted).
For the molecule `CCCN1C(=O)/C(=c2\sc3n(c2=O)NC2C(N=3)N(CC)C(=O)N2CC)c2ccccc21` (stereo not given), the growth was 33.5% in the assay with DU-145 prostate (10 µM unless noted); 13.7% with K-562 leukemia (10 µM unless noted); 61.8% with MALME-3M melanoma (10 µM unless noted); 24.4% in the assay with MDA-MB-231 breast (10 µM unless noted); -3.07% (active) in the assay with RXF 393 renal (10 µM unless noted); 70% in the assay with SF-268 CNS (10 µM unless noted). Moreover, the growth in the assay with SF-295 CNS (10 µM unless noted) is 39.6%; in the assay on SF-539 CNS (10 µM unless noted), 1.12% (active); in the assay on UACC-257 melanoma (10 µM unless noted) it was 47.5%; in the assay on M14 melanoma (10 µM unless noted) it was 23.3%.
Consider `COC(=O)/C=C1/SC(=Nc2ccc([N+](=O)[O-])cc2)N(CCc2c[nH]c3ccccc23)C1=O`, for which the growth was 66.8% with DU-145 prostate (10 µM unless noted); 25.8% in the assay on K-562 leukemia (10 µM unless noted); 86.5% with MALME-3M melanoma (10 µM unless noted); 72.1% in the assay on MDA-MB-231 breast (10 µM unless noted); 70.4% in the assay with RXF 393 renal (10 µM unless noted); 75.7% with SF-268 CNS (10 µM unless noted). For the same molecule, the growth in the assay with SF-295 CNS (10 µM unless noted) is 84.2%; with SF-539 CNS (10 µM unless noted) it was 79.6%; in the assay on UACC-257 melanoma (10 µM unless noted), 71.6%; with M14 melanoma (10 µM unless noted), 52%.
Take `CC(=O)/C=C/c1ccc(N(C)Cc2ccc(C(C)(C)C)cc2)cc1`: the growth in the assay on DU-145 prostate (10 µM) was 96.6%; in the assay with DU-145 prostate (100 µM) it was 0.731% (active); in the assay on K-562 leukemia (10 µM) it was 59.5%; in the assay with K-562 leukemia (100 µM), -12.4% (active); in the assay with MALME-3M melanoma (10 µM) it was 89.3%; in the assay on MALME-3M melanoma (100 µM), -88.1% (active). Also, the growth in the assay with MDA-MB-231 breast (10 µM) is 103%; in the assay on MDA-MB-231 breast (100 µM), -70.6% (active); in the assay on RXF 393 renal (10 µM), 106%; with RXF 393 renal (100 µM) it was -90.6% (active); in the assay on SF-268 CNS (10 µM) it was 102%; in the assay on SF-268 CNS (100 µM), -76.8% (active). The growth with SF-295 CNS (10 µM) is 88.9%; in the assay on SF-295 CNS (100 µM), -30.4% (active); in the assay on SF-539 CNS (10 µM) it was 98.9%; in the assay on SF-539 CNS (100 µM), -69% (active); with UACC-257 melanoma (10 µM), 84.6%; with UACC-257 melanoma (100 µM) it was -76.5% (active). Besides, the growth was 79.5% in the assay on M14 melanoma (10 µM) and -65.3% (active) in the assay with M14 melanoma (100 µM).
Turning to `c1cc(NCCCCN2CCOCC2)c2ccc3c(ccc4c(NCCN5CCOCC5)ccnc43)c2n1`, the growth in the assay on DU-145 prostate (10 µM unless noted) is 80.8%; in the assay with K-562 leukemia (10 µM unless noted), 66.5%; in the assay on MALME-3M melanoma (10 µM unless noted), 99.9%; with MDA-MB-231 breast (10 µM unless noted), 71%; in the assay on RXF 393 renal (10 µM unless noted), 72.5%; with SF-268 CNS (10 µM unless noted), 101%. For the same molecule, the growth in the assay with SF-295 CNS (10 µM unless noted) was 97.9%; in the assay on SF-539 CNS (10 µM unless noted), 82.3%; with UACC-257 melanoma (10 µM unless noted) it was 116%; with M14 melanoma (10 µM unless noted), 92.7%.
Consider `O=C(/C=C/c1cccc(Oc2ccc(Cl)cc2)c1)c1ccccc1`, for which the growth with DU-145 prostate (10 µM) was 95.3%; in the assay on DU-145 prostate (100 µM), -98.4% (active); with K-562 leukemia (10 µM), 31.6%; in the assay on K-562 leukemia (100 µM) it was -29% (active); with MALME-3M melanoma (10 µM), 102%; with MALME-3M melanoma (100 µM) it was -85.2% (active). The growth with MDA-MB-231 breast (10 µM) was 113%; with MDA-MB-231 breast (100 µM), -61.9% (active); with RXF 393 renal (10 µM), 101%; in the assay on RXF 393 renal (100 µM) it was -68.2% (active); in the assay with SF-268 CNS (10 µM), 101%; in the assay on SF-268 CNS (100 µM) it was -78.3% (active). The growth with SF-295 CNS (10 µM) is 94.9%; with SF-295 CNS (100 µM), -95.3% (active); in the assay with SF-539 CNS (10 µM), 99.8%; with SF-539 CNS (100 µM) it was -92.3% (active); with UACC-257 melanoma (10 µM) it was 101%; in the assay with UACC-257 melanoma (100 µM), -86.8% (active). Further, the results for the growth in the assay with M14 melanoma (10 µM) and in the assay on M14 melanoma (100 µM) were 89.5% and -54.4% (active), respectively.
